The values below come from the supplement of paper PMC6555819.

The subject of this experiment is RARb:RXRa (NR concentration 270 nM, RXRa partner concentration 90 nM). In words: PBM binding z-score (relative to random genomic background probes); higher = stronger binding; sequences stand for … in GC…GCGATTGACAGCGTAGAATGAAGG
The method in brief: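 Binding buffer was PBS pH 7.4 with 2% milk, 0.02% Triton X-100, 1 mM DTT, 0.2 mg/mL BSA and 0.4 mg/ml salmon testes DNA. In it, ligand-free nuclear receptor dimers were incubated 1 h on custom Agilent 4×180K protein-binding microarrays carrying double-stranded probes. Antibodies against each partner (one per run) detected binding, and z-scores were calculated against random background probes after regression normalization of scanned fluorescence.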
With ACTATTAGTTGAGAAGAGGGCAACCGATAGGTTG, the PBM binding z-score was determined as 1.32. Next, CGAACTAGGTCTGAACAGGACAGTGAAGGATGAT: -0.192; CCGAGTAGGTTATGGGGCATTCCGGCAACGGTGA: 0.966; GCTCGGATGACAAGGTCAGAGCTTTGTCCGTAGA: 2.61. Sequence CGAACTAGGTCAAAGGTCAAAGTCGAGCCAACCA returned a PBM binding z-score of 5.51. As to GCGACTGGTGCATCAGCAGGTTACCATAACTTAA, the PBM binding z-score was -0.228.

As to TCTAGTTGGTCACGGAGGTCACACACGACGGGTA, the PBM binding z-score turned out to be 3.82. For GTTGCTAGGTCAGGTTGGTCAGCTAACGGGTACG, the PBM binding z-score was determined as 3.4.

TCGTGTAGATCAGCAGGTTAAGAAAGCTGGCCAA displayed a PBM binding z-score of -0.0644. In turn, GCTGGCAGGCCATTTGGGTCACTCAATGACGGGC yielded a PBM binding z-score of 1.63. In turn, TGAATCAGGTTATAAGATCAGGGAACGTTGCAAA came in with a PBM binding z-score of 0.25. Next, AGCATGAGGTTATACGTAGATCAGGGAAGAAAGT: 1.46; CCTAGCAGGCCAATTTGGGTCACTCAAGGCTTGA: 1.29; GATACAGGGTCAAGACCAGAGTACGCGTATTGAT: 4.28. The sequence TCTCGGAGGACACGAAGGACAGAGCTTTCCAGAG registered a PBM binding z-score of 1.54. The sequence CCGACTGGGCCACGAAAGGTCATTGATTCAGTGA returned a PBM binding z-score of 3.79.

The sequence ATCGAAAGGTCGAAGGTTAGTATACCCACCCGAA came in with a PBM binding z-score of 3.76. The figure for TGAATGACGTTATAAGATCAGGGAACGTTGCAAA is -0.286. Take AGAATGAGGCTACCAAAGATCAGGGAAACGCTTG: the PBM binding z-score was 0.164.

CAAACTAGGTCAAGGTCATAGTCGGTTTGTGCCA displayed a PBM binding z-score of 4.97.

For TCACGGAGGACACGAAAGGTCAGAGCTCGACATC, the PBM binding z-score is 4.28. The sequence ACTAGCAGGCCAGGTTTGGGTCACTCAAACAAAG yielded a PBM binding z-score of 1.32.

For the sequence TAGCCTAGGTCATGGGCCAGTAGACCACGCGAAC, the PBM binding z-score worked out at 3.92. Sequence CCCTACGGGTCACTGACAGGTTATAGCATTTGGA had a PBM binding z-score of 4.02. With GATACAGGGTCAACGCCAGAGTACGCGTATTGAT, the PBM binding z-score was 4.7. The sequence ACAGACAGGTGACGAAGGTAACTCAGGCTATCAT returned a PBM binding z-score of 0.637. TCAGACAGGTGGAGGTAACTCAGGTACGCAGTCG gave a PBM binding z-score of 0.399. The sequence TCTATTAGTTGATTAGGGCAGCCGAAACAGCGGA gave a PBM binding z-score of 0.624. GCTAGCAGGCCATTTGGGACACTCAATGACGGGC returned a PBM binding z-score of -0.00778. TAGCCTAGGTCATGCAGGCCAGTATAGTGTCGGC gave a PBM binding z-score of 3.66. Next, TCTTGTAGATCAAGCAGGTTAATAAAGCCTGAGT: -0.0389. Regarding CTCCAAAGGTCGTGCTCAGGTGAGTATACCAAAC, the PBM binding z-score came to 4.08. The figure for GCTGCTAGGTCCACTGATGGTCAGCTAAAGCTCG is 0.403; for ATATGTAGCTTATCGGGTCATTCAGTTTGCGCAT it is 1.72. CCTCGGAGGACAGTAGGTCAGAGCTGTCCGCTTT: the PBM binding z-score came out at 1.97. On to AGAATGAGGTTATAAAGATCAGGGAATTGCGGTC, for which the PBM binding z-score was found to be 1.32. The figure for GCTTGTAGATTAAGGTTAAGAAAGACTAAGCTAA is 0.875; for CGTCAAAGTTCAATGTAACGTAACAGAAAGCAGC it is 4.83. Next, TCTATTAGTTGATAAGGGCAACCGAAACAGCGGA: 1.6; GCTAGTTGGTCAGTAAAAGGTCACAGACCGGTCG: 4.51.
